Most compounds without a hit are left out; they make up all but 8.8% or so of the library.
HttQ103 aggreg = qHTS Multiplex Assay to Identify Dual Action Probes in a Cell Model of Huntington: Aggregate Formation (GFP) | PC12 HttQ103-GFP aggregates, Acumen cytometry, 40 h | Potency, µM (series often up to 46.1 µM), without a hit: at the top dose activity change, negative = inhibition, hits mostly inhibitors | 220,000 tested, 1.1% active | AID 1688, 2009; active = well fitted curve in the direction sought with a large enough effect; inconclusive = small, poorly fitted or top-dose-only effect, or another doubt; inactive = no such curve, though single readings can be large; an effect the other way counts as inactive or inconclusive; also: % is scaled to controls: 0 for no effect and ±100 for the full control effect; nearly all actives have a fitted effect of over 60% in size
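Aggregate formation scored by laser-scanning cytometer (488 excitation, 500–530 emission) in lysed PC12 cells expressing Q103-GFP after 100 nM tebufenozide induction; library tested in dose series, with ATPLite reagent added in the multiplex.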
ALDH1A1 inh = qHTS Assay for Inhibitors of Aldehyde Dehydrogenase 1 (ALDH1A1) | Aldehyde dehydrogenase 1A1 (Homo sapiens), P00352 | Purified ALDH1A1, NADH fluorescence, propionaldehyde substrate | Potency, µM (series often up to 75.3 µM), without a hit: at the highest dose activity, negative = inhibition, most hits filed as inhibitors | 220,000 tested, 7.3% active;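 also: plate controls were no enzyme wells and a reference inhibitor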
HTT ATP protect = qHTS Multiplex Assay to Identify Dual Action Probes in a Cell Model of Huntington: Cytoprotection (ATP) | PC12 HTT-Q103 induced, cytoprotection, ATP luminescence, 40 h | Potency, µM (titrated, usually from 56.4 µM), for the others: cytoprotection (ATP increase), actives largely listed as activators | 230,000 tested, 0.14% active | AID 1471, 2008; active = well fitted curve in the direction sought with a large enough effect; inconclusive = small, poorly fitted or top-dose-only effect, or another doubt; inactive = no such curve, though single readings can be large; an effect the other way counts as inactive or inconclusive; also: % of control where 0% means no effect; nearly all actives have a fitted effect of over 45% in size
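Compounds added alongside 100 nM tebufenozide, which induces toxic Q103 huntingtin exon 1-GFP in stable PC12 cells; surviving cells quantified by luminescent ATP measurement. Medium: phenol red-free DMEM, 5% equine and 5% calf serum.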
Lamin A splicing = qHTS Assay for Modulators of Lamin A Splicing | HeLa LMNA splicing GFP/RFP minigene ratio, 48 h | Potency, µM (top dose mostly 46.1 µM), without a hit: top-dose ratio change, negative = inhibition, hits mostly inhibitors | 200,000 tested, 0.01% active | AID 1487, 2009; active = well fitted inhibition curve with a large enough effect in the signal ratio, with a control signal flat, not every such curve was filed as active; inconclusive = small, poorly fitted or top-dose-only effect, or effect the other way, or a change in a side signal; the % refers to the signal ratio; also: % is scaled to controls: 0 for no effect and ±100 for the full control effect
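Read-out is the ratio of GFP to DsRed2 object intensity, acquired by 488 nm laser-scanning cytometry on HeLa lamin A-EGFP minigene reporter cells. Compound incubation 48 hrs at 37 °C in Opti-MEM with 2% FBS; DMSO 0.5% final.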
HPGD inh = qHTS Assay for Inhibitors of HPGD (15-Hydroxyprostaglandin Dehydrogenase); 150,000 tested, 4.3% active; purified HPGD, NADH fluorescence kinetic, PGE2 substrate; 15-hydroxyprostaglandin dehydrogenase [NAD(+)] (Homo sapiens), P15428; Potency, µM, without a hit: top-dose activity change, negative = inhibition, usual class: inhibitors; also: % is scaled to controls: 0 for no effect and ±100 for the full control effect
Target sequence (P15428 whole entry, looked up): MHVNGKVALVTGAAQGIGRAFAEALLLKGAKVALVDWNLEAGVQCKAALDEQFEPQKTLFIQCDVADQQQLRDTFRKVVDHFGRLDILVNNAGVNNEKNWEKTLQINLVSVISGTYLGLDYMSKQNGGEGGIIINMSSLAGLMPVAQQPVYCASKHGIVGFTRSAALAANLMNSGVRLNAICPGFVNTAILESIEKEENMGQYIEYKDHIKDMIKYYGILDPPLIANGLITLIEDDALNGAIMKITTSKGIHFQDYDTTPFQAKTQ
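NADH formation kinetics: reaction with 30 uM PGE2 and 1 mM NAD+ (final), 20 nM enzyme, Tris-HCl pH 8 with Tween 20, after 15 min compound preincubation at room temperature. Fluorescence change, last versus first of five reads.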
Active calls of the source: *; ? = inconclusive; . = no result given; [ ] = remark or other dose. Unless noted, calls follow the shape of the dose curve; as a rule, active = well fitted inhibition curve with a large enough effect (not every such curve was filed as active); inconclusive = small, poorly fitted or top-dose-only effect, or another doubt; inactive = no such curve, though single readings can be large or run the other way. Potency is read from the fitted curve at half-maximal effect.

SMILES	HttQ103 aggreg	ALDH1A1 inh	HTT ATP protect	Lamin A splicing	HPGD inh
O=C(CSc1nnc(SCc2ccc(Cl)cc2)s1)N/N=C/c1c[nH]c2ccccc12	-7%	-1%	4%[10 µM]	0%	-18%
COCCOC(=O)C1=C(C)NC(=S)NC1c1cccs1 (stereo not given)	1%[9.22 µM]	22µM*	2%[10 µM]	10%[46 µM]	.
Cn1c(=O)c2c(nc(NCc3ccco3)n2C/C=C/c2ccccc2)n(C)c1=O	10µM*	6%	?	?	-5%
O=C(/C=C/c1ccco1)Nc1ccccc1C(=O)O	0%[9.22 µM]	-17%	-170%	11%[46 µM]	.
Cc1cccc(CCNC(=O)CN(C)S(=O)(=O)c2ccc3c(c2)c(=O)n(C)c(=O)n3C)c1	-21%	-8%	-10%	3%	-11%
Cc1ccc(C2CC(=O)Oc3ccc(C(C)(C)C)cc32)cc1 (stereo not given)	.	-13%	28µM*	.	-23%
CN(C)c1ccc(NC(=O)CN2C(=O)c3ccccc3Sc3ccc(C(=O)N4CCCC4)cc32)cc1	.	.	.	-12%[46 µM]	.
COc1cc2c(cc1OC)C(C)N(C(C)=O)CC2 (stereo not given)	-23%	2%	7%[10 µM]	-12%	-11%
O=C(NC(=S)Nc1ccccc1)c1ccc(-c2ccccc2)cc1	-17%	?	-3%[10 µM]	-3%	-15%
COc1ccc(C=O)cc1OS(=O)(=O)c1ccccc1[N+](=O)[O-]	-12%	-7%	1%[10 µM]	2%	20µM*
COc1ccc(CCN2C(=O)CS/C2=N\NC(=O)c2cccs2)cc1OC	18%[9.22 µM]	2%	22%[10 µM]	?	.
CC(C)(C)CC(=O)N1CCC(c2nc3c(nnn3Cc3c(F)cccc3Cl)c(=O)[nH]2)CC1	-14%	3%	-13%[10 µM]	-4%	.
CCN(CC)C(=O)c1cc(Cl)ccn1	-3%	32µM*	-8%	.	.
O=C1C2C3C=CC(CNS(=O)(=O)c4ccccc4)(O3)C2C(=O)N1c1ccc(Cl)cc1 (stereo not given)	17%	0.63µM*	6%[10 µM]	-2%	22µM*
CCS(=O)(=O)n1nc(-c2ccccc2)nc1NCc1ccco1	2%	-13%	5%[10 µM]	-5%	5%
COc1ccc(Nc2nnc(SCC(=O)Nc3ccc4[nH]c(=O)[nH]c4c3)s2)cc1	1%[9.22 µM]	16µM*	-24%[10 µM]	.	.
COC(=O)c1ccccc1NC(=S)NC(NC(=O)COc1ccccc1)C(Cl)(Cl)Cl (stereo not given)	-1%	?	17%	?	22µM*
COC(=O)c1ccccc1NC(=O)COC(=O)c1ccccc1N=Nc1ccc(N(C)C)cc1	6.3µM*	-6%	-43%[10 µM]	?	-15%
COc1ccc(S(=O)(=O)N2CCCc3ccccc32)cc1OC	-6%[9.22 µM]	.	2%[10 µM]	.	.
COc1cccc(OC)c1-c1nn2c(-c3cc(-c4ccccc4)n[nH]3)nnc2s1	-6%	6%	-28%[0.074 µM]	?	13µM*
CC(Nc1nc(-c2ccc3c(c2)NC(=O)CO3)cs1)c1ccccc1 (stereo not given)	?	6.3µM*	5%	?	.
CN(C)CCN1C(=O)C(O)=C(C(=O)c2cc3ccccc3o2)C1c1ccccn1 (stereo not given)	0%	-3%	4%	5%	-11%
Cc1cc(C)cc(-n2ccnc2SCC(=O)Nc2ccc(C)c(Cl)c2)c1	.	.	.	-17%[46 µM]	.
CCc1ccc(CNc2ccc(N3CCN(C(C)=O)CC3)cc2)cc1	?	22µM*	-12%[0.074 µM]	-25%	-13%
CN=CC1=C(O)CC(C)(C)CC1=O	20%	0%	-16%[0.074 µM]	3%	-7%
O=C(NCc1ccc2c(c1)OCO2)c1ccc(COc2cccc(Cl)c2)o1	28µM*	?	-16%[10 µM]	?	-17%
O=C(CSc1n[nH]c(-c2ccc(F)cc2)n1)NCc1ccccc1Cl	.	.	.	-8%[46 µM]	.
CC(C)c1nn2c(=O)cc(COC(=O)C3CCCCC3)nc2s1	.	.	.	-7%[46 µM]	.
O=[N+]([O-])c1cccc(Cl)c1	.	25µM*	-5%	.	-7%
O=C(CCCOc1ccc(Cl)cc1Cl)NCCCO	-3%	-1%	24%	1%	-10%
